Measured values reported in PubChem BioAssay (NCI).
The panel holds about 83,000 compounds, 20% with a hit somewhere; the sample as a whole holds those more often.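 Interpretation: 100, growth as untreated; towards 0, rising growth inhibition; 0, no net growth; 0 to -100, cell death. Compounds scoring below 10 were considered active.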 Unmarked numbers belong to inactive results. Activity calls are given as the source filed them.

tested on: HL-60(TB) leukemia; assay: NCI-60 one-dose screen, 48 h (100 = growth as untreated, 0 = no growth, -100 = all killed); settings: 10 µM unless noted

Row | Structure (SMILES) | growth
1 | COc1ccc(C2=NN(C(C)=O)C(c3cccc(Nc4ccnc5cc(Cl)ccc45)c3)C2)cc1 (stereo not given) | 57.2%
2 | C=CC(=O)Nc1ccc(Oc2nccc(Nc3nnc(-c4ccc(C)cc4)s3)n2)cc1 | 41.6%
3 | COc1ccc2c(CCCCC(c3ccccc3)c3ccccc3)c3[n+](cc2c1OC)CCc1cc2c(cc1-3)OCO2 | -35.5% (active)
4 | CCCCOc1nc2ccc(C)cc2cc1/C=C/C(=O)/C=C(O)/C=C/c1cc2cc(C)ccc2nc1OCCCC | 99%
5 | N#CC[C@H](C1CCCC1)n1cc(-c2ncnc3[nH]ccc23)cn1 | 97.7%
6 | Cn1cc(-c2csc(-c3c[nH]c4ccccc34)n2)c2cnccc21 | -30.2% (active)
7 | COc1cc(C(=O)Nc2ccc(N(C)C)cc2)cc(OC)c1OC | 95.8%
8 | Cc1cc2nc(CN)[nH]c2cc1C | 96.6%
9 | CC(C)(C)OC(=O)N[C@@H](Cc1ccccc1)C(=O)N(Cc1ccccc1)C1(C(=O)NCc2ccccc2)CCN(Cc2ccccc2)CC1 | 7.23% (active)
10 | COc1ccc(-c2nc(-c3nc4cc(C)c(C)cc4[nH]3)cc3c2[nH]c2ccccc23)cc1 | -31.9% (active)
11 | COc1ccc(-c2cc3c(nn2)-c2ccccc2C3=O)cc1 | 57.4%
12 | CC(C)(C)CC(C)(C)N(CSc1ccc(Cl)cc1)CSc1ccc(Cl)cc1 | -35.3% (active)
13 | COc1cc(CNC(=O)CCCC/C=C/C(C)C)ccc1OCc1cn(-c2ccc(C(F)(F)F)cc2)nn1 | 85.3%
14 | CCn1cc(C2NC(=O)c3cc(F)ccc3N2)c2cccc(Cl)c21 (stereo not given) | -50% (active)
15 | COc1cc(C2=NN(c3ccc(S(N)(=O)=O)cc3)C(c3ccc(Cl)cc3)C2)cc(OC)c1OC (stereo not given) | -25.8% (active)
16 | Nc1nc(Nc2ccc(OCc3cccc(F)c3)cc2)c2c(n1)[nH]c1ccc(O)cc12 | -64.8% (active)
17 | O=C(CCc1nnc2sc(OCc3ccccc3)nn12)c1nc2ccc([N+](=O)[O-])cc2[nH]1 | 97.9%
18 | N#CCCc1ccc(O)cc1 | 95.6%
19 | Nc1cc2c([nH]c[n+]2CC#CCCl)c(SCC#CCCl)n1 | -17.8% (active)
20 | CC(=O)N1N=C(c2ccc(Nc3nc(Nc4ccccc4)nc(Nc4ccccc4)n3)cc2)CC1c1ccccc1 (stereo not given) | 79.3%

Row | Structure (SMILES) | growth
21 | O=C1/C(=C/C(Cl)=C/c2ccccc2)SC(=S)N1CCc1ccc(O)cc1 | -7.15% (active)
22 | O=c1ccccc(-c2ccc(-c3ccco3)cc2)c1O | -30.3% (active)
23 | CS(=O)(=O)N(c1cc(-c2ccc3ncnc(Nc4ccc(F)c(Cl)c4)c3c2)cnc1Cl)S(C)(=O)=O | 20.4%
24 | O=C(NCc1ccccc1)c1cccc([N+](=O)[O-])c1 | 101%
25 | C#CC[C@@H]1C[C@]2(C)[C@H]3CC[C@@H]4[C@H]5C(C(=C)C)CC[C@]5(C(=O)NCCCCN)CC[C@@]4(C)[C@]3(C)CC[C@H]2C(C)(C)[C@H]1OC(C)=O (stereo not given in full) | -38.3% (active)
26 | CC12O[C@H](C[C@@H](OC(=O)CCC(=O)O)[C@H]1O)n1c3ccccc3c3c4c(c5c6ccccc6n2c5c31)C(=O)NC4=O | 66.7%
27 | Fc1ccc(-c2nc(Nc3ccc(-c4nc5ccccc5[nH]4)cc3)nc(N3CCOCC3)n2)cc1 | -81.4% (active)
28 | CCCCCCCC/C=C\CCCCCCCCOc1cccc(CC(=O)NCC[N+]2(C)CCCCC2)c1 | 28%
29 | NC(=NC1C2CC3CC(C2)CC1C3)Nc1ccc(I)cc1 (stereo not given) | 101%
30 | Cc1cc(=O)oc2cc(O)cc(O)c12 | 109%
31 | COc1ccc(-c2nc(-c3nc4ccc(C)cc4[nH]3)c3ccccn23)cc1 | 30.5%
32 | COc1ccc(-c2nnc(COc3ccc(NC(=O)Nc4cc(C(F)(F)F)cc(C(F)(F)F)c4)cc3F)o2)cc1 | -17.2% (active)
33 | CCc1cc(Cc2cc(CC)cc(C(C)(C)C)c2O)c(O)c(C(C)(C)C)c1 | 58.1%
34 | Cc1ccc(C(=O)N(CCCN)[C@@H](c2nc3cc(Cl)ccc3c(=O)n2Cc2ccccc2)C(C)C)cc1 | -58.3% (active)
35 | O=C1NC(=O)c2c(CCCSc3nc4ccccc4c(=O)n3CCc3ccccc3)cccc21 | 111%
36 | CCC(O)CC(CC)CO (stereo not given) | 94.2%
37 | COc1cccc(NC(=O)Nc2ccc(Nc3ncnc4sc5c(c34)CCN(C(=O)CCl)C5)cc2)c1 | 90%
38 | Cc1ccc(S(=O)(=O)N(C)CCCCCC(=O)O)cc1 | 93.4%
39 | Cc1cc2ccccn2c1C(=O)c1ccc(C(=O)c2ccccc2)cc1 | -14.6% (active)
40 | Cn1cnc2c(F)c(Nc3ccc(Br)cc3Cl)c(C(=O)NOCCO)cc21 | 24.5%
